Records with an inconclusive call do not appear. Unmarked numbers belong to inactive results. Activity calls are given as the source filed them. Calls follow the shape of the dose curve; as a rule, active = well fitted inhibition curve with a large enough effect; inconclusive = small, poorly fitted or top-dose-only effect; inactive = no such curve, though single readings can be large or run the other way. Positions of bridges follow the written chain, without caps; N, C: chain ends. Non-standard residues stand in square brackets, D forms with d. Residues, ends and D or L forms follow the SMILES beside them. *: point of attachment. X1 = CCC(C)C(N)C1=NC(C(=O)*)CS1; dOrn = NCCC[C@@H](N)C(=O)O
Potency is read from the fitted curve at half-maximal effect.

The first assay is described as follows: BET inhibitor-based combinations targeting novel dependencies in MECOM-rearranged (r) AML: SET-2 cell line (AID 2202231). Also: nearly all actives have a fitted effect of over 35% in size.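 As to viability: plate controls were DMSO treated cells for no effect and wells without cells for full effect.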 To be noted: SET-2 AML cells viability, CellTiter-Glo luminescence, 48 h; viability: active compounds read low, concentration not given here. Summed up: (§1)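 Luminescent ATP readout (CellTiter-Glo) after 48 hr drug exposure gives viability. Curves span 11 concentrations and are normalized to DMSO and empty wells. Activity is reported as area under the curve and its Z-transform within each cell line.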
Background: In ATP-based viability assays light output follows the ATP content of the culture.
Turning to `CCC(C)C(N)C1=NC(C(=O)N[C@@H](CC(C)C)C(=O)N[C@H](CCC(=O)O)C(=O)N[C@H](C(=O)N[C@H]2CCCCNC(=O)[C@H](CC(N)=O)NC(=O)[C@@H](CC(=O)O)NC(=O)[C@H](Cc3cnc[nH]3)NC(=O)[C@@H](Cc3ccccc3)NC(=O)[C@H]([C@@H](C)CC)NC(=O)[C@@H](CCCN)NC2=O)[C@@H](C)CC)CS1` (stereo partly drawn) (X1-L[dE]IK[dOrn]I[dF]H[dD]N; lactam 4-C), the viability (as a rule, a read-out of living cells in per cent, often relative to untreated cells) is 117%.

For `O=C(O)c1cnn(-c2nc3cc(OC(F)(F)F)c(Cl)cc3[nH]2)c1`, the viability is 119%.

As to `C=CC(=O)Nc1cccc(Nc2nc(Nc3ccc(Oc4ccnc(C(=O)NC)c4)cc3)ncc2F)c1`, the Potency is 23.5 µM (active).

Consider `Oc1ccc(Nc2nc(-c3ccc(Cl)cc3)cs2)cc1`, for which the Potency was 9.34 µM (active).

In the case of `COC(=O)N1CCN(Cc2cccc(NC(=O)Nc3ccc(C)nc3)c2F)CC1`, the viability was 104%.

With `CCOC(=O)C1=C(N)Oc2ccc(Br)cc2C1C(C#N)C(=O)OCC` (stereo not drawn), the viability was 112%.

The nature of the next assay: BET inhibitor-based combinations targeting novel dependencies in MECOM-rearranged (r) AML: OCI-AML3 cell line (AID 2202232). Also: nearly all actives have a fitted effect of over 35% in size. To be noted: CellTiter-Glo luminescence, 48 h; Potency: OCI-AML3 viability; series mostly up to 46 µM. Summed up:
as §1
Consider `CCC(C)C(N)C1=NC(C(=O)N[C@@H](CC(C)C)C(=O)N[C@H](CCC(=O)O)C(=O)N[C@H](C(=O)N[C@H]2CCCCNC(=O)[C@H](CC(N)=O)NC(=O)[C@@H](CC(=O)O)NC(=O)[C@H](Cc3cnc[nH]3)NC(=O)[C@@H](Cc3ccccc3)NC(=O)[C@H]([C@@H](C)CC)NC(=O)[C@@H](CCCN)NC2=O)[C@@H](C)CC)CS1` (stereo partly drawn) (X1-L[dE]IK[dOrn]I[dF]H[dD]N; lactam 4-C), for which the Potency result was “inactive”.

In the case of `O=C(O)c1cnn(-c2nc3cc(OC(F)(F)F)c(Cl)cc3[nH]2)c1`, the Potency result was “inactive”.

Consider `C=CC(=O)Nc1cccc(Nc2nc(Nc3ccc(Oc4ccnc(C(=O)NC)c4)cc3)ncc2F)c1`, for which the Potency was 18.6 µM (active).

In the case of `COC(=O)N1CCN(Cc2cccc(NC(=O)Nc3ccc(C)nc3)c2F)CC1`, the Potency entry was “inactive”.

On to `O=C(CCCCCCC(=O)Nc1ccccc1)NO`, for which the Potency was 1.86 µM (active).

`CCOC(=O)C1=C(N)Oc2ccc(Br)cc2C1C(C#N)C(=O)OCC` (stereo not drawn): the Potency result is “inactive”.

The next assay in a line: BET inhibitor-based combinations targeting novel dependencies in MECOM-rearranged (r) AML: MV-4-11 cell line (AID 2202233). Also: nearly all actives have a fitted effect of over 45% in size. To be noted: MV-4-11 AML viability, CellTiter-Glo luminescence, 48 h; series mostly up to 46 µM. Summed up: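 Luminescent ATP readout (CellTiter-Glo, 15 min at room temperature) after 48 hr drug exposure gave viability. Dose-response curves, normalized to DMSO and empty-well controls, were summarized as area under the curve and its mean-centred Z-score.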
For the compound `CCC(C)C(N)C1=NC(C(=O)N[C@@H](CC(C)C)C(=O)N[C@H](CCC(=O)O)C(=O)N[C@H](C(=O)N[C@H]2CCCCNC(=O)[C@H](CC(N)=O)NC(=O)[C@@H](CC(=O)O)NC(=O)[C@H](Cc3cnc[nH]3)NC(=O)[C@@H](Cc3ccccc3)NC(=O)[C@H]([C@@H](C)CC)NC(=O)[C@@H](CCCN)NC2=O)[C@@H](C)CC)CS1` (stereo partly drawn) (X1-L[dE]IK[dOrn]I[dF]H[dD]N; lactam 4-C), the Potency result is “inactive”.

As for `O=C(O)c1cnn(-c2nc3cc(OC(F)(F)F)c(Cl)cc3[nH]2)c1`, the Potency entry was “inactive”.

Consider `C=CC(=O)Nc1cccc(Nc2nc(Nc3ccc(Oc4ccnc(C(=O)NC)c4)cc3)ncc2F)c1`, for which the Potency was 6.61 µM (active).

For `Oc1ccc(Nc2nc(-c3ccc(Cl)cc3)cs2)cc1`, the Potency was 14.8 µM (active).

On to `O=C(CCCCCCC(=O)Nc1ccccc1)NO`, for which the Potency is 0.742 µM (active).

Take `CCOC(=O)C1=C(N)Oc2ccc(Br)cc2C1C(C#N)C(=O)OCC` (stereo not drawn): the Potency result is “inactive”.

These data come from PubChem BioAssay (NCATS).
